Laboratory results: PubChem BioAssay (NCI)
This is part of a sample that, as a whole, favours compounds with a hit. Of some 83,000 tested, about 20% had one in any assay.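 Plates (96-well) were seeded with cells, treated with compound at one concentration, and incubated for 48 hours before percent growth was determined.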 A number with no mark means an inactive call. Calls of active or inactive are those of the source. The calls were made as follows: active = growth percent below 10; inactive = the rest.

Key:
Assay in all cases: NCI-60 one-dose screen, 48 h (100 = growth as untreated, 0 = no growth, -100 = all killed)
Conditions in all cases: 10 µM unless noted
[1] = system: SK-MEL-2 melanoma
[2] = system: EKVX NSCLC
[3] = system: SN12C renal
[4] = system: UO-31 renal
[5] = system: TK-10 renal
[6] = system: ACHN renal
[7] = system: CAKI-1 renal
[8] = system: A498 renal
[9] = system: CCRF-CEM leukemia
[10] = system: MOLT-4 leukemia
[11] = system: SR leukemia
[12] = system: RPMI-8226 leukemia
[13] = system: OVCAR-8 ovarian
[14] = system: OVCAR-5 ovarian
[15] = system: OVCAR-4 ovarian
[16] = system: SK-OV-3 ovarian
[17] = system: IGROV1 ovarian
[18] = system: OVCAR-3 ovarian
[19] = system: HS 578T breast
[20] = system: NCI/ADR-RES ovarian

SMILES | growth [1] [%] | growth [2] [%] | growth [3] [%] | growth [4] [%] | growth [5] [%] | growth [6] [%] | growth [7] [%] | growth [8] [%] | growth [9] [%] | growth [10] [%] | growth [11] | growth [12] | growth [13] [%] | growth [14] [%] | growth [15] [%] | growth [16] [%] | growth [17] [%] | growth [18] [%] | growth [19] [%] | growth [20] [%]
CC/C(=C(/c1ccc(O)cc1)c1ccc(OCCN2CCCCCC2)cc1)c1ccc(Cl)cc1 | 96.5 | 91.9 | 74.5 | 65.7 | 91.6 | 99.9 | 95.8 | 97.7 | 20.7 | 17 | -24% (active) | -41.6% (active) | 83.6 | 75 | 87.4 | 96.4 | 77.3 | 61 | 85.3 | 84.5
N=c1c2c(-c3ccccc3)c(-c3ccccc3)oc2ncn1NC(=O)c1cccnc1 | 111 | 96.1 | 102 | 75.9 | 112 | 109 | 93.8 | 73.6 | 84 | 89.9 | 77.7% | 97.5% | 97.7 | 109 | 101 | 99.2 | 95.7 | 111 | 103 | 107
O=C(CC1(O)C(=O)Nc2ccc(Br)cc21)c1ccc(Cl)cc1 (stereo not given) | 97.2 | 93.8 | 102 | 75.9 | 123 | 113 | 98.9 | 97.7 | 103 | 101 | 103% | 96.7% | 96.6 | 124 | 97 | 88.3 | 93.2 | 102 | 91.7 | 104
CCOC(=O)CC1CSC(c2cccc(Cl)c2)=N1 (stereo not given) | 109 | 100 | 106 | 96.4 | 92.1 | 109 | 97.8 | 81.9 | 102 | 95 | 92% | 104% | 102 | 113 | 111 | 103 | 113 | 107 | 102 | 96.4
